# Source: PubChem BioAssay
# PfM18AAP inh-1 – PfM18AAP inhibitors, malaria aminopeptidase, primary screen, biochemical, QFRET, recombinant enzyme. M18 aspartyl aminopeptidase (Plasmodium falciparum 3D7). H-Glu-NHMec fluorogenic cleavage. inhibition, % at 7.35 µM. actives 1.2% (n = 290,000). AID 1822, 2009;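 active = inhibition above the campaign mean inhibition over all tested compounds plus 3 SD, cut at about 28% in these data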;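 note: 0% = plate median of test compound wells and 100% = 2 mM ZnCl2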
# PfGluPho inh – PfG6PD enzyme inhibitors, primary screen, biochemical, fluorescence intensity, uHTS | glucose-6-phosphate dehydrogenase-6-phosphogluconolactonase (Plasmodium falciparum 3D7) | PfGluPho enzyme, NADPH resazurin-diaphorase fluorescence | inhibition, % at 20 µM | actives 0.78% (n = 350,000);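 active = inhibition reaching at least a set limit at 20 µM in the primary screen, cut at about 59% in these data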;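 note: 0% = DMSO wells with substrate and 100% = DMSO wells lacking glucose-6-phosphate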
# CR mimetic SO – reduction of superoxide in aged yeast, primary screen, HTS; S. cerevisiae aged cells, superoxide DHE fluorescence; stronger effect = lower value; superoxide response (% of plate mean), % at 10 µM; actives 0.18% (n = 330,000); AID 2690, 2010;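 active = superoxide response under a set limit, about three screen SD below normal, cut at about 65% in these data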;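 note: yeast aged for seven days with compound at 30 °C before DHE staining; 100% = average MFI of all compound-treated wells on the plate with controls excluded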
# APOBEC3A inh – APOBEC3A ssDNA deaminase inhibitors, primary screen, selectivity assay for APOBEC3G inhibitor project, biochemical, FAM/TAMRA oligo cleavage fluorescence; AID 493011, 2011; actives 0.41% (n = 330,000); inhibition, % at 20 µM; DNA dC->dU-editing enzyme APOBEC-3A (Homo sapiens), P31941; recombinant A3A, FAM/TAMRA ssDNA deamination fluorescence;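 active = at least 40% inhibition at 20 µM here, with at most 30% in a related deaminase screen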;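 note: plate controls were A3A with DMSO for no effect and wells lacking A3A enzyme for full effect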
# Target sequence (P31941 whole entry, looked up): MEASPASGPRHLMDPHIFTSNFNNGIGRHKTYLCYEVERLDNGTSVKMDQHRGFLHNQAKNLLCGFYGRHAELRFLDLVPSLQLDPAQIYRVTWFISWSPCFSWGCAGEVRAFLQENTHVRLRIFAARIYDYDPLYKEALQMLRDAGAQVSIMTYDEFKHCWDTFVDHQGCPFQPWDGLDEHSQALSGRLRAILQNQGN
# APOBEC3G inh – APOBEC3G DNA deaminase inhibitors, primary screen, biochemical, fluorescence, single-stranded DNA substrate, uHTS | DNA dC->dU-editing enzyme APOBEC-3G (Homo sapiens), Q9HC16 | recombinant A3G, ssDNA deamination FAM/TAMRA fluorescence | inhibition, % at 20 µM | actives 0.28% (n = 330,000) | AID 493012, 2011;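 active = inhibition of at least 40% at 20 µM, with no more than 30% in the related APOBEC3A deaminase screen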;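 note: plate controls were DMSO wells with A3G for no effect and wells lacking A3G enzyme for full effect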
# PfM18AAP inh-2 – PfM18AAP inhibitors, malaria aminopeptidase, confirmation, biochemical, QFRET, recombinant enzyme, triplicate | shares compounds with PfM18AAP inh-1 | H-Glu-NHMec fluorogenic cleavage | inhibition, % at 7.35 µM | actives 28% (n = 2,400) | AID 2170, 2009;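 active = mean inhibition over replicate wells above the hit cutoff set for the earlier primary screen, cut at about 29% in these data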;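 note: 0% = median of test compound wells and 100% = 2 mM ZnCl2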
# CTSL1 confirm – cathepsin L1 inhibitors, retest, confirmation, counter-screen for PFM18AAP inhibitor project, biochemical, QFRET, triplicate; shares compounds with PfM18AAP inh-1; purified cathepsin L1, Z-Leu-Arg-MCA fluorescence; inhibition, % at 5.96 µM; 2,400 tested, under 10 active;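 active = average inhibition across replicates above the hit cutoff set in the earlier primary screen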;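 note: 0% = median of test compound wells and 100% = Z-Phe-Ala-diazomethylketone 1 µM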
# Target sequence (P07711 whole entry, looked up): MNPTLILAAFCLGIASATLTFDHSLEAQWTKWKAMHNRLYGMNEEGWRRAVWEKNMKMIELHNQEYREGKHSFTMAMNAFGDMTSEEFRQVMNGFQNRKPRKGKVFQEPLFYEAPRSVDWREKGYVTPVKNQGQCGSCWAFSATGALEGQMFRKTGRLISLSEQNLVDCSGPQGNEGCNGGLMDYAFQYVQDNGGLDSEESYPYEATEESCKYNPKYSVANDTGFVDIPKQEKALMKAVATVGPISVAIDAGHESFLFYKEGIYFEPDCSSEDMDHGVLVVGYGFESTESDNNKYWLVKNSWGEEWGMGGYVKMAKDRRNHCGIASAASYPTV
# An asterisk follows results filed as active; / = no result given. Most compounds without a hit are left out; they make up all but 2.4% or so of the library.
SMILES,PfM18AAP inh-1,PfGluPho inh,CR mimetic SO,APOBEC3A inh,APOBEC3G inh,PfM18AAP inh-2,CTSL1 confirm
N#C/C(=C\c1cccnc1)C(=O)Nc1ccc(O)cc1F,16.3,27.1,94.9,-4.8,-6.1,/,/
CC(=O)Sc1nc(-c2ccccc2)[nH]c1S(=O)(=O)c1ccc(C)cc1,55.4*,64.6*,90.3,4.2,-14.8,4.6,-4.8
O=C(NCc1ccco1)c1cc2cc(Br)ccc2o1,32.6*,50.3,90.9,4.8,28.4,-13.1,-2.9
O=C(C1CCCN1C(=O)c1cccs1)N1CCN(S(=O)(=O)c2ccc(F)cc2)CC1 (stereo unspecified),/,3.7,108.5,-3.0,-9.8,/,/
Oc1ccc(-c2nc(-c3ccc(O)c(O)c3)cs2)cc1,58.6*,37.2,104.4,-3.1,-4.2,70.6*,-12.8
CC1=C(Nc2ccc(C(=O)O)cc2)C(=O)c2ccccc2C1=O,-4.3,-18.7,130.6,-3.8,-4.2,/,/
Nc1nn(-c2ccccc2)c2ccc([N+](=O)[O-])cc12,2.6,10.3,107.1,-4.9,-5.2,/,/
O=C(/C=C/c1ccccc1)C1=C(O)C(=O)N(CCO)C1c1cccc([N+](=O)[O-])c1 (stereo unspecified),-3.3,-13.6,93.3,-0.6,1.3,/,/
Nc1c(C(=O)c2ccccc2)sc2nsc(SCCN3CCCC3)c12,35.1*,9.3,95.6,-7.5,14.3,-30.2,-4.2
O=C(NC1CC1)C1CCN(c2ncccn2)CC1,1.2,-15.2,96.1,-4.4,-12.9,/,/
CC1(C)Oc2ccc3ccc(=O)oc3c2/C(=C/N)C1=O,-24.1,8.7,104.8,-4.8,-5.1,/,/
COc1cc(/C=N/NC(=S)NC2CC3CC2C2C=CCC32)ccc1O (stereo unspecified),4.4,13.9,71.1,-5.9,-3.2,/,/
CNC(=S)NNc1nc(N2CCOCC2)nc(N2CCOCC2)n1,41.0*,8.8,84.2,2.9,-0.8,25.3,-2.6
O=C(Nn1cnnc1)c1ccc(Cl)c([N+](=O)[O-])c1,44.3*,-14.4,103.8,-5.1,-5.8,43.8*,-4.0
Cc1cccc(C2Nc3cccc4cccc(c34)N2)c1,32.9*,47.0,112.5,2.0,3.9,-4.5,1.2
Cc1cc(SCC(=O)N/N=C/c2ccc(O)c(O)c2)nc2ccccc12,56.0*,-10.9,92.6,-2.2,-2.9,43.4*,2.3
COc1ccccc1-n1cc(-c2ccccc2)[nH]c1=S,13.7,45.0,97.4,-5.7,-9.0,/,/
O=C(Nc1cccc([N+](=O)[O-])c1)c1ccncc1,-7.5,-8.3,77.2,-12.7,-6.8,/,/
CCOC(=O)Nc1ccc(S(=O)(=O)Nn2cnnc2)cc1,41.1*,-2.5,113.7,-1.0,-3.8,47.3*,-1.1
Cc1cc2oc(=O)cc(-c3cc4ccccc4o3)c2cc1O,58.0*,19.0,132.6,-4.9,-1.4,-21.1,-3.6
CCN(CC)CCN(Cc1cc2cc3c(cc2[nH]c1=O)OCCO3)C(=S)NCC1CCCO1 (stereo unspecified),5.6,-11.0,113.5,-4.7,-8.5,/,/
Nc1c(C(=O)c2ccc(Cl)cc2)sc2nsc(SCCN3CCOCC3)c12,33.7*,12.0,95.0,3.2,-1.8,-28.1,4.5
Cc1ccc2nc3c(cc(C(=O)NCc4ccco4)c(=N)n3C3CCCC3)c(=O)n2c1,37.9*,/,99.2,2.6,-7.3,-29.6,3.0
CCC(C)(C(=O)NC1CCCCC1)N(CC1CCCO1)C(=O)CNC(=O)c1ccccc1 (stereo unspecified),35.1*,-18.4,90.3,1.1,-6.0,-55.6,-2.1
CS(=O)(=O)c1ccc(-c2nn[nH]n2)cc1,1.5,-25.7,99.5,-5.5,-4.9,/,/
SMILES,PfM18AAP inh-1,PfGluPho inh,CR mimetic SO,APOBEC3A inh,APOBEC3G inh,PfM18AAP inh-2,CTSL1 confirm
Cc1nn(-c2ccccc2)c(C)c1NC(=O)COC(=O)c1ccccc1,/,-5.3,86.8,19.7,-3.1,/,/
CC(NS(=O)(=O)OCC(Cl)(Cl)Cl)c1ccc(Br)cc1 (stereo unspecified),-6.6,8.9,97.0,-1.1,-8.8,/,/
Cc1nc2ccc(S(=O)(=O)NCC(=O)NC(C)c3ccccc3)cc2s1 (stereo unspecified),33.2*,23.5,96.6,-0.9,-5.9,-31.4,3.4
O=c1cc(CN2CCN(Cc3ccccc3)CC2)c2ccc(O)c(O)c2o1,48.2*,5.7,95.6,2.2,-3.0,8.6,-5.0
O=C(O)c1cccc(-c2ccc(/C=N/NC(=O)c3cccnc3)o2)c1,-2.7,-0.9,102.7,18.9,-0.2,/,/
O=[N+]([O-])c1ccccc1/C=N/Nc1nc(N2CCCC2)nc(N2CCCC2)n1,3.4,-3.6,113.4,5.0,10.1,/,/
O=C(/C=C1\SC(=O)NC1=O)Nc1ccc(C(=O)O)cc1,36.4*,-5.2,110.2,-5.3,-7.9,-37.0,2.1
CCCCCCN1C[C@@H](O)[C@H](n2cc(COC(=O)c3ccccc3)nn2)C[C@@H]1c1ccc(C)cc1,/,-1.6,/,/,/,/,/
Cc1ccc(S(=O)(=O)N2CCC(C(=O)N3CCc4ccccc43)CC2)cc1C,/,-5.1,/,-2.3,-5.7,/,/
COc1ccc2c3c(cccc13)OC2=O,3.9,-11.6,102.2,6.1,-1.4,/,/
O=C(N/N=C\c1cccc(Cl)c1)c1ccc(Cn2cc(Br)c([N+](=O)[O-])n2)o1,2.6,51.0,82.6,-10.8,-11.9,/,/
N#CC1=C(N)SC(N)=C(C#N)C1c1c(Cl)cccc1Cl,45.5*,40.5,101.6,-5.8,-8.7,-12.8,2.2
C/C(=N\Nc1ccc(C(=O)O)cc1)c1ccc(S(=O)(=O)NCc2ccco2)cc1,35.7*,-12.9,92.4,-6.0,-3.9,1.2,2.4
CN1CCN(C(=S)NC(=O)c2ccc(S(=O)(=O)N3CCOCC3)cc2)CC1,44.6*,15.5,99.3,0.4,7.0,14.6,1.7
N#C/C(=C\c1ccc(-c2cccc([N+](=O)[O-])c2)o1)C(=O)N1CCOCC1,-3.0,-10.7,95.8,-2.8,-6.0,/,/
CCOC(=O)C(CC)n1cnc2c(nnn2-c2ccc(C)cc2)c1=O (stereo unspecified),-3.0,-0.7,99.9,2.8,-1.0,/,/
CC(=O)Nc1ccc(S(=O)(=O)N(C)c2ccc(O)cc2)cc1,-1.5,-25.2,94.4,-3.2,-4.5,/,/
C=CCNC(=S)NNc1nc(N2CCCC2)nc(N2CCCC2)n1,54.0*,18.9,97.9,-4.2,-8.0,20.0,-0.1
